# The campaign covered roughly 310,000 compounds. About 14,000 (4.5%) showed an effect of 50% or more. The effect is printed as a negative number. The entries come from a sample that favours strong results as a whole.
# Molecular target: human ether-à-go-go-related gene (hERG) potassium channel (human, UniProt Q12809)
# Test: primary screen, population patch clamp on CHO cells stably expressing hERG; higher = less effect of the substance
# 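Further: peak tail current of the secondary pulse compared with the same well before compound.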
# human ether-à-go-go-related gene (hERG) potassium channel, sequence (Q12809 whole entry, looked up): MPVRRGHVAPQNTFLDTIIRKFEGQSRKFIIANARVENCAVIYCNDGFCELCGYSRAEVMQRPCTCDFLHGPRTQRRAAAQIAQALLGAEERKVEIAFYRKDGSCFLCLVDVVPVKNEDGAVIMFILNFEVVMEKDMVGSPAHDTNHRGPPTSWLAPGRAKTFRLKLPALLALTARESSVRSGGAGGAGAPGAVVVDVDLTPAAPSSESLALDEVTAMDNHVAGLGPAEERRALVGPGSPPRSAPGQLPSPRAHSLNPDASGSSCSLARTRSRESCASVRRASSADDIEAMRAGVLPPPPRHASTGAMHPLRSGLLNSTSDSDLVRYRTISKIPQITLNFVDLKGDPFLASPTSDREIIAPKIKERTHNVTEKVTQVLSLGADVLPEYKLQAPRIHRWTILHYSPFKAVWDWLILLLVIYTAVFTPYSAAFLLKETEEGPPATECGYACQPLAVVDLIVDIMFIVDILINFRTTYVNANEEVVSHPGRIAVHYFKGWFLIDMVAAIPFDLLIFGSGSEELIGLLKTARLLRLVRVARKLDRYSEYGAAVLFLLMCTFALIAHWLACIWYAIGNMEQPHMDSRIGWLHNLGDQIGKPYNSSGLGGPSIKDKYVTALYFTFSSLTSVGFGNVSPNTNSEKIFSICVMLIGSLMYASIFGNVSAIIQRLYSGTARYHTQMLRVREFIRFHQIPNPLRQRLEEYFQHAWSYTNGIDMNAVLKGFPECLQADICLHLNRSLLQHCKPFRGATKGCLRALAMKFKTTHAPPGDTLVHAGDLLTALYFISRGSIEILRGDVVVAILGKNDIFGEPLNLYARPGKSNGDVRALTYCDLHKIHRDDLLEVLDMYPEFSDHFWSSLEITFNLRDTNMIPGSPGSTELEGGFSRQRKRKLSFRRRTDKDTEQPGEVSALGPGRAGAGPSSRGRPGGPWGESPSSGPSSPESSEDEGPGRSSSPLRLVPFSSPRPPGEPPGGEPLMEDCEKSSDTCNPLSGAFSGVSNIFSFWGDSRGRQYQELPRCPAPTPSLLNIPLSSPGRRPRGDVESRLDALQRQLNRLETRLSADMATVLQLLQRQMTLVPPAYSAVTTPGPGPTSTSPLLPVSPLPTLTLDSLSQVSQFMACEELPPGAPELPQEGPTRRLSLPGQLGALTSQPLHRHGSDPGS
row,SMILES,"hERG current change (%, negative = inhibition) at 10uM [%]"
1,O=C(COc1ccc(Cl)cc1)N(Cc1ccco1)C1CCS(=O)(=O)C1 (stereo not drawn),-20.5
2,Cc1ccc2nc(CCc3nc4ccc(C)cc4o3)oc2c1,4.09
3,CCOC(=O)C1(CCc2ccccc2)CCN(C(=O)C(C)n2cncn2)CC1 (stereo not drawn),-14.3
4,Cc1cccc(CSc2nnc(CCNC(=O)OC(C)(C)C)o2)c1,-7.22
5,O=C(Nc1ccc(N2CCN(C(=O)c3ccco3)CC2)c(Cl)c1)c1cccnc1,-16.8
6,N#Cc1ccccc1OCC(=O)Nc1c(C(=O)C2CC2)oc2ccccc12,2.52
7,COc1ccc(OCC2CNC(=O)O2)cc1 (stereo not drawn),-26.2
8,O=C(c1ccccc1F)N1CCN(c2ncccn2)CC1,3.24
9,COc1ccc(C(=O)N/N=C\C(C)=C\c2ccccc2)cc1OC,-61.4
10,Cn1c(CN2CCN(C(=O)c3ccc(F)cc3)CC2)nc2cc([N+](=O)[O-])ccc21,-67.5
11,Cn1c(SCCC(=O)O)nnc1-c1ccncc1,1.73
12,O=C(COC(=O)c1ccccc1C(=O)c1ccc(Cl)cc1)NCC1CCCO1 (stereo not drawn),1.96
13,Cn1c(CS(=O)Cc2c(Cl)cccc2Cl)nnc1SCc1ccc(Cl)cc1 (stereo not drawn),-56.2
14,CCC1(CC)NC(=O)N(CC(=O)N2CCN(S(=O)(=O)c3cccc(F)c3)CC2)C1=O,7.12
15,CCOC(=O)/C=C1\SCC(=O)N1CC(=O)Nc1ccccc1OC(F)F,18.8
16,COc1ccccc1NC(=O)CSCc1cc(=O)n2ccsc2n1,13.3
17,O=C(COc1ccc(Br)cc1)NNC(=O)c1ccc(-n2cncn2)c([N+](=O)[O-])c1,-61
18,CCOC(=O)N1CCC(N2CCCC(C(=O)c3cc(F)ccc3OC)C2)CC1 (stereo not drawn),-86.7
19,O=C(NCCNc1ccc([N+](=O)[O-])cc1)c1ccc(Cl)cc1,-52.8

row,SMILES,"hERG current change (%, negative = inhibition) at 10uM [%]"
1,CN(CC1CCCN(CCc2ccc(Cl)cc2)C1)C(=O)c1ccc2nc[nH]c2c1 (stereo not drawn),-34.1
2,Cl.Clc1ccc(OCCCCN2CCc3ccccc3C2)cc1,-68.1
3,CCN(CC)CCOC(=O)c1ccc(Cl)cc1.Cl,-42.7
4,Cc1cc(N/N=C2\CC(C)CC(C)(C)C2)nc2ccccc12 (stereo not drawn),-7.04
5,COc1ccccc1NC(=O)N1CCN(c2ccnc3cc(Cl)ccc23)CC1,-80.5
6,Cc1ccc(CS(=O)(=O)Cc2ccc(C(=O)NCCCN3CC(C)CC(C)C3)o2)cc1 (stereo not drawn),-60.2
7,CCCOP(=O)(c1ccc(N(C)C)cc1)C(O)c1ccc(N(C)C)cc1 (stereo not drawn),12.8
8,O=S(=O)(c1ccccc1)c1nc(-c2ccccc2)oc1NCCCN1CCOCC1,-43.9
9,C=C(C)COc1ccc(-c2[nH]ncc2Oc2ccc(OC)cc2)c(O)c1,-14.9
10,CCCCc1noc2c1/C(=N\O)CC(c1ccccc1)C2 (stereo not drawn),7.26
11,CC1CC(C)CN(C(=O)c2ccccc2Nc2ccc(SC(F)F)cc2)C1 (stereo not drawn),0.904
12,Fc1ccc(Cn2nnnc2CN2CCC(n3nnc4cc(C(F)(F)F)ccc43)CC2)cc1,-69.6
13,CN(CC(O)COC(c1ccccc1)c1ccccc1)C1CCCCC1 (stereo not drawn),-68.4
14,COC(=O)c1ccc(N2CCN(C)CC2)c(NC(=O)c2sc3ccccc3c2Cl)c1,13.1
15,[O-][n+]1c2ccccc2c2n1CCN1CCOC21c1ccc(Cl)cc1 (stereo not drawn),-42.3
16,O=C(O)c1cncc(Br)c1,27.3
17,COc1ccc(CNC(=O)COc2ccc(F)cc2)cc1,2.33
18,COc1ccccc1C(=O)C1CCCN(Cc2cn[nH]c2C2CCCCC2)C1 (stereo not drawn),-31.5
19,CCOC(=O)C1(Cc2cccc(OC)c2)CCCN(Cc2cc(OC)c(O)c(OC)c2)C1 (stereo not drawn),-33.7

row,SMILES,"hERG current change (%, negative = inhibition) at 10uM [%]"
1,Cc1ccc(N2CCN(CCCN3C(=O)C4CCCN4C3=O)CC2)cc1.Cl (stereo not drawn),-7.45
2,CC(C)NS(=O)(=O)c1ccc(CCC(=O)N2CCc3ccccc3C2)cc1,-11.9
3,CCN(CC)S(=O)(=O)c1cccc(-c2nnc(SCC(=O)NC)n2CCc2ccccc2)c1,-27.3
4,COc1ccccc1NC(=O)CSc1nnc(-c2ccccn2)n1Cc1ccco1,-9.97
5,Cc1ccc(NC(=O)CN(C)Cc2cc(=O)n3ccsc3n2)cc1,-7.66
6,C/C(=N\NC(=O)CN1CCN(c2ccc(F)cc2)CC1)c1ccco1,-30.3
7,CCCN1CCN(CCCNC(=O)C2CCN(c3nnc(-n4cccc4)s3)CC2)CC1,-14.4
8,CCn1c(/C=C/c2c[nH]c3ccccc23)nc2ccccc2c1=O,20.5
9,O=C(NC1CC(=O)N(c2ccc3c(c2)OCCO3)C1)N1CCCCC1 (stereo not drawn),12.4
10,COc1ccc(Nc2nc(N3CCCC3)c3ccccc3n2)cc1.Cl,-70
11,CCOC(=O)CSc1n[nH]c(NS(=O)(=O)c2ccccc2C(F)(F)F)n1,-1.78
12,COc1ccc(CCN(C)Cc2ccc(C(=O)Nc3ccccc3)cc2)cc1OC,-67.3
13,O=C(NCC1CCCN(Cc2ccc3nonc3c2)C1)c1cccc(C(F)(F)F)c1 (stereo not drawn),-61.5
14,Cc1nn2c(NCCCn3ccnc3)cc(C(C)C)nc2c1-c1ccccc1,-23.5
15,CC(C)Oc1cccc(C(=O)C2CCCN(Cc3cnn(C(C)C)c3)C2)c1 (stereo not drawn),-36.3
16,O=C(OC(C(=O)NCc1ccc2c(c1)OCO2)c1ccccc1F)c1ccco1 (stereo not drawn),-31.1
17,O=C(NCc1cccs1)C1CCN(S(=O)(=O)c2ccc(Br)s2)CC1,-14.8
18,Cn1c(N)c(C(=O)COC(=O)C2CCCC2)c(=O)n(C)c1=O,-20.6
19,Cc1ccc(Oc2ccccc2/C=C/C(=O)O)cc1,14.6
